Our source for the outcome values is PubChem BioAssay (Tox21).

Inconclusive results are not listed. The source made the active and inactive calls. The call rests on the fitted dose curve.

The nature of the assay: qHTS assay to identify small molecule agonists or antagonists of the thyroid stimulating hormone receptor (TSHR) signaling pathway - wild type cell line counter screen (AID 1259384). To be noted: HEK293 wild type, cAMP HTRF counter-screen; series mostly up to 92.4 µM. From the text:
U.S. Tox21 Program National Center for Advancing Translational Sciences [NCATS] NIH Chemical Genomics Center [NCGC] U.S. Environmental Protection Agency [EPA] National Institutes of Environmental Health Sciences [NIEHS] National Toxicology Program [NTP] U.S. Food and Drug Administration [FDA] Tox21 Assay Overview: TSHR is the receptor for thyrotropin (thyroid stimulating hormone or TSH), a member of the glycoprotein hormone family. TSH is released by the anterior pituitary gland and is the main regulator of thyroid gland growth and development. Upon binding circulating thyrotropin, a G-protein signal cascade activates adenylyl cyclase and […] cAMP concentration is increased. cAMP is a key second messenger involved extensively in cellular signal transduction pathways associated with the majority of G-protein coupled receptors (GPCRs). The activation of these GPCRs by neurotransmitters, lipids, nucleotides, peptides and hormones results in the activation or the inhibition of plasma membrane-bound adenylate cyclase through heterotrimeric G-proteins. A cell-based TSHR-Hek293 assay can be used to identify TSHR agonists. To eliminate the false positive compounds identified from screening a cell-based TSHR-Hek293 cell line, cAMP assay in a wild type Hek293 cells was used as a counter screening.
Tox21 Assay Protocol Summary: Hek293 cells (wild type) were dispensed at 800 cells/4 uL/well in 1536-well white plates using a Multidrop dispenser. After the assay plates were incubated at a 37 C/5% CO2 incubator for 18 hrs, 23 nL of compounds dissolved in DMSO, positive controls or DMSO only was transferred to the assay plate by a pin tool, followed by 1 ul medium containing Ro20-1724. After 30 min of incubation at room temperature, 2.5 ul/well of cAMP-d2 and 2.5 ul/well of anti-cAMP-cryptate were added respectively into the assay plates using a Flying Reagent Dispenser. The plates were incubated at room temperature for 1 hr. The fluorescence intensity in the plates was measured using an Envision plate reader. Each test compound was measured at 15 concentrations and in triplicates.
In general terms: In qHTS, concentration-response curves come from the screen itself.
For the compound `CC(=O)CCC=C(C)C`, the result was inactive. Regarding `CCCCC(C=O)CC` (stereo not given), the call was inactive. With `COCCCN`, the compound was called inactive.

Take `O=C(O)CCCCCCCCC(=O)O`: the compound was classed as inactive. For `CCCOC(=O)c1ccccc1`, the compound was classed as inactive. For the compound `COC(=O)c1cccnc1`, the compound was called inactive. For `O=C(O)Cn1c(=O)n(Cc2ccc(Br)cc2F)c(=O)c2ccc(Cl)cc21`, the compound was classed as inactive.

Consider `CC(=O)c1ccc(O)cc1`, for which the compound was called inactive. In the case of `NCCCCCCN`, the result was inactive. For `O=C(O)/C=C/C(=O)O`, the compound was classed as inactive. Take `C[C@]12CCC(=O)C=C1CC[C@@H]1[C@@H]2[C@@H](O)C[C@@]2(C)[C@H]1CC[C@]2(O)C(=O)CO`: the compound was classed as inactive. As for `NCCN1CCNCC1`, the compound was classed as inactive.

In the case of `C=C(C)C(=O)OCC(C)C`, the compound was called inactive. In the case of `COc1ccc(C)cc1N`, the compound was called inactive. On to `CN1C(=O)CC[C@H]1c1cccnc1`, for which the result was inactive. Regarding `CCCCCCC=O`, the compound was classed as inactive.

For the compound `O=[N+]([O-])c1ccc2nc[nH]c2c1`, the outcome was inactive. Turning to `CN(C)c1ccc(O)c2c1C[C@H]1C[C@H]3[C@H](N(C)C)C(=O)C(C(N)=O)=C(O)[C@@]3(O)C(=O)C1=C2O`, the compound was called inactive. Consider `Cc1ccc([N+](=O)[O-])cc1S(=O)(=O)O`, for which the compound was called inactive.

Regarding `CC(C)OC(=O)COc1ccc(Cl)cc1Cl`, the compound was called inactive. Take `CC(=O)OCc1ccco1`: the outcome was inactive. As for `CCCCCCCCCCO`, the outcome was inactive. As for `OCc1ccccc1`, the entry is “inactive”; as for `CCNC(=S)NCC`, “inactive”; as for `CCNc1cccc(C)c1`, “inactive”. The value for `CC(C)CCCCCCCOC(=O)CCCCC(=O)OCCCCCCCC(C)C` was “inactive”. `c1ccc2c(c1)Cc1ccccc1-2`: the call was inactive. Consider `COc1cc(OC)c(C(=O)CCCN2CCCC2)c(OC)c1`, for which the compound was classed as inactive. As to `O=C(O)c1ccc(S(=O)(=O)N(Cl)Cl)cc1`, the outcome was inactive.

As for `Nc1ccc(Cl)c(N)c1`, the compound was called inactive.

`C=C(C)CNCC`: the call was inactive. As to `CCNc1ccccc1`, the call was inactive. Regarding `O=C1c2ccccc2CCc2ccccc21`, the call was inactive. Take `N[C@H](Cc1c[nH]c2ccccc12)C(=O)O`: the outcome was inactive. For `C=Cc1ccc(C)cc1`, the result was inactive. With `C[Si]1(C)O[Si](C)(C)O[Si](C)(C)O[Si](C)(C)O1`, the compound was called inactive. In the case of `OCc1cccc(Oc2ccccc2)c1`, the compound was called inactive. For the compound `COc1ccccc1OCC(O)CO` (stereo not given), the outcome was inactive. Consider `CCOC(=O)n1ccn(C)c1=S`, for which the compound was classed as inactive. As for `C=CC(=O)OCCC(=O)O`, the outcome was inactive.
